Sampled rows, rich in hits. Any-hit rate of the full collection: about 14%.
Pf growth 96h – inhibits malaria parasite growth, 96 h | AID 504834 | P. falciparum luciferase reporter growth, 96 h | 320,000 tested, 6.9% active | Potency, µM (top dose mostly 28.7 µM), for inactives: at the highest dose activity change, negative = inhibition, hits mostly inhibitors; also: potency is read from the fitted curve at half-maximal effect
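Luminescence readout: decreased luciferase signal marks inhibited growth of reporter-expressing P. falciparum in infected red cells (2% hematocrit, 0.05% parasitemia final), exposed to compound two generations (96 h, 37 C, 5% CO2).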
Sm TGR block – inhibitors of Schistosoma mansoni thioredoxin glutathione reductase; Q962Y6; purified TGR, DTNB reduction, TNB absorbance 405 nm; Potency, µM (doses to about 114 µM), without a hit: at the top dose activity change, negative = inhibition, usual class: inhibitors; 360,000 tested, 3% active; AID 485364; also: potency is read from the fitted curve at half-maximal effect; nearly all actives have a fitted effect of over 60% in size
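Kinetic colorimetric format: TGR-catalysed, NADPH-driven DTNB reduction monitored via TNB absorbance. Enzyme dispensed at 20 nM; compound exposure 15 min at room temperature before reaction start.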
HCMV inh – blocks human cytomegalovirus replication; HFF cells, HCMV-luciferase reporter, 72 h; active compounds read low; activity change, negative = inhibition, % at 57.5 µM; 410,000 tested, 4.5% active; AID 1259415; in the data active = activity change below about -60%; inconclusive = no clear call, values can overlap the other calls; inactive = above about -39%
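Steps: HFFs plated, 16 h 37C; compounds added; HCMV-luciferase added to MOI 1 PFU/cell; 72 h 37C; OneGlo reagent, 5 min room temperature; luminescence read, normalized to controls.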
Pf growth 48h – inhibits P. falciparum growth in the first generation, 48 h; P. falciparum luciferase growth in erythrocytes, 48 h; 310,000 tested, 5.9% active; Potency, µM (top dose mostly 28.7 µM), for the others: top-dose activity change, negative = inhibition, hits mostly inhibitors; AID 504832; also: potency is read from the fitted curve at half-maximal effect
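Firefly luciferase activity from engineered P. falciparum reports growth; inhibitors lower the luminescent signal. Cultures contained 2% hematocrit erythrocytes at 0.1% final parasitemia.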
Giardia FBPA inh – Giardia lamblia aldolase inhibition; Potency, µM (titrated, usually from 59.6 µM), for inactives: at the top dose activity, negative = inhibition, most hits filed as inhibitors; 290,000 tested, 0.71% active; A8B2U2; purified Giardia FBPA; also: potency is read from the fitted curve at half-maximal effect; nearly all actives have a fitted effect of over 55% in size
Target sequence (A8B2U2 whole entry, looked up): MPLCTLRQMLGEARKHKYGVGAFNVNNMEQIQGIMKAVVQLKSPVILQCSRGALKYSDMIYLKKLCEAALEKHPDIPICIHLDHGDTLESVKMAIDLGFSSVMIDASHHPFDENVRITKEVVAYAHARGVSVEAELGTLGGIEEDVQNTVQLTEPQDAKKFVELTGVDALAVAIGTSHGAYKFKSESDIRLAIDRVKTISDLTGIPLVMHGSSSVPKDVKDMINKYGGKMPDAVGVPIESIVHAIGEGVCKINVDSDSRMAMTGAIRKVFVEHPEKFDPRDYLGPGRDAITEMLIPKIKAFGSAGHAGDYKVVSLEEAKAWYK
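40 nM FBPA preincubated 10 min at RT with compound (up to 57.5 uM final), then substrate plus GAPDH/TPI/NAD/arsenate coupling and diaphorase/resazurin added. Fluorescence read after 20 min at RT, 525/598 nm.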
* marks the source's active call; other numbers are inactive results; [ ] = another dose, or the depositor's remark. Unless noted, calls follow the shape of the dose curve; as a rule, active = well fitted curve in the direction sought with a large enough effect; inconclusive = small, poorly fitted or top-dose-only effect, or another doubt; inactive = no such curve, though single readings can be large; an effect the other way counts as inactive or inconclusive. % is scaled to controls: 0 for no effect and ±100 for the full control effect.

Screening Cc1cn2c(=O)c(C(=O)N3CCN(c4ccccc4F)CC3)cnc2s1 returned Pf growth 96h 27.2%, Sm TGR block -3.2%, HCMV inh -30.9 and Pf growth 48h 27.1%.
For COc1ccc(NC(=O)Cn2nnc(C(=O)NCc3ccc(C)cc3)c2N)cc1OC the results were Pf growth 96h 49.4%, Sm TGR block 5.4%, HCMV inh -36.5, Pf growth 48h 0.9% and Giardia FBPA inh 2.9%.
`CS(=O)(=O)N(Cc1ccccc1)c1ccc(C(=O)Nc2ccccc2Sc2ccccc2)cc1` gave Pf growth 96h 14.7µM*, Sm TGR block 1.1%, HCMV inh -15.7, Pf growth 48h 11.7µM* and Giardia FBPA inh -2.6%.
COC(=O)C1=C(CS(=O)(=O)c2ccc(OC)c(OC)c2)NC(=O)NC1c1ccc(O)c(OC)c1 (stereo not given) was read as Pf growth 96h 32.2%, Sm TGR block 5.3%, HCMV inh -10.5, Pf growth 48h 31.5% and Giardia FBPA inh 7.1%.
CC(C)(C)OC(=O)N1CCC(CNC(=O)c2ccc(F)cc2)CC1 was read as Pf growth 96h 12.8%, Sm TGR block -19.3%, HCMV inh 0.0, Pf growth 48h 1.65µM* and Giardia FBPA inh 1.3%.
For CCOc1ccc(CNC(=O)Cc2ccc(NC(=O)N3CCSc4ncccc43)cc2)cc1 the results were Sm TGR block 1.0% and HCMV inh 0.0.
Screening CCCCN(C(=O)CC1CCCC1)c1c(N)n(CCC)c(=O)[nH]c1=O returned Pf growth 96h -20.5%, Sm TGR block 0.562µM*, HCMV inh -3.6 and Pf growth 48h -8.8%.
C=CCN1CC(COc2ccc(OC)cc2)OCCS1(=O)=O (stereo not given) was read as HCMV inh -7.9.
For O=C(CSc1ccc(-c2ccco2)nn1)N1CCCCC1 the results were Pf growth 96h 11.9%, Sm TGR block inconclusive, HCMV inh -5.3, Pf growth 48h 39.9% and Giardia FBPA inh 12.6µM*.
For O=C(CN1C(=O)/C(=C/c2ccccc2Cl)SC1=S)NC1C=CS(=O)(=O)C1 (stereo not given) the results were Pf growth 96h 2.1%, Sm TGR block -3.3%, HCMV inh -64.4* and Pf growth 48h 35.2%.
For O=C(Nc1cccc(F)c1)N1CCCC2(CCN(C(=O)c3ccco3)CC2)C1 the results were Giardia FBPA inh 0.0%.
Screening Cc1cc(/C=C2\SC(=O)N(CC(=O)Nc3ccccc3F)C2=O)c(C)n1C returned Pf growth 96h 107.4%, Sm TGR block 25.1µM*, HCMV inh -27.7, Pf growth 48h -7.6% and Giardia FBPA inh -3.9%.
For COc1ccc(CCNC(=S)NC(=O)c2cccc(Cl)c2)cc1OC the results were Pf growth 96h inconclusive, Sm TGR block 0.0%, HCMV inh 28.3, Pf growth 48h inconclusive and Giardia FBPA inh -18.1%.
For O=C(O)/C=C/C(=O)c1ccc2c(c1)NC(=O)CO2 the results were Pf growth 96h 3.29µM*, Sm TGR block 1µM*, HCMV inh -18.2, Pf growth 48h 1.85µM* and Giardia FBPA inh 3.9%.
For Cc1cccc(-n2ncc3c2CCCC3NC(=O)CCN2CCCCO2)c1C (stereo not given) the results were Pf growth 96h 62.8%, Sm TGR block -5.1%, HCMV inh -24.0, Pf growth 48h inconclusive and Giardia FBPA inh 4.9%.
Screening Cc1nc2ccc(NS(=O)(=O)c3c(C)c(C)cc(C)c3C)cc2s1 returned Pf growth 96h -19.1%, Sm TGR block -20.5%, HCMV inh -61.4*, Pf growth 48h inconclusive and Giardia FBPA inh 9.7%.
For COc1ccc(OC)c(CCNC(=O)CS(=O)(=O)Cc2nc(-c3cccc(Cl)c3)oc2C)c1 the results were Sm TGR block 33.3% and HCMV inh -13.2.
`O=S(=O)(c1ccc(Cl)nc1)N1CCN(Cc2ccc3c(c2)OCO3)CC1` gave Sm TGR block -13.4%, HCMV inh -11.2, Pf growth 48h -6.3% and Giardia FBPA inh 0.9%.
`COc1ccc(OC)c2[nH]c(=O)c(CCNC(=O)c3cc4ccccc4o3)cc12` gave Pf growth 96h 5.22µM*, Sm TGR block 6.3%, HCMV inh 10.7, Pf growth 48h 8.28µM* and Giardia FBPA inh -10.6%.
For CCN(CC1CCCO1)C(=O)c1cc(COc2ccc(OC)cc2Cl)on1 (stereo not given) the results were Pf growth 96h inconclusive, Sm TGR block -15.6%, HCMV inh 1.1, Pf growth 48h -2.3% and Giardia FBPA inh 12.3%.
COc1ccc(SCC(CC(C)C)N2CCN(CCc3ccccc3)CCC2=O)cc1 (stereo not given) was read as Giardia FBPA inh -0.1%.
C=CCN(Cc1cn(C)nc1-c1cccc(Cl)c1)C1CCS(=O)(=O)C1 (stereo not given) was read as Pf growth 96h 298.3%, Sm TGR block 28.2µM*, HCMV inh 28.7, Pf growth 48h -3.4% and Giardia FBPA inh 0.5%.
CCN(CC)C(=O)CSc1nc2cc3c(cc2c(=O)n1Cc1ccc(C(=O)NCCc2ccc(OC)c(OC)c2)cc1)OCO3 was read as Sm TGR block 7.2% and HCMV inh -83.4*.
COc1ccccc1C(NC(C)=O)c1cc(Cl)c2cccnc2c1O (stereo not given) was read as Pf growth 96h 9.7%, Sm TGR block 2.4%, HCMV inh -95.9*, Pf growth 48h 14.4%[0.00184 µM] and Giardia FBPA inh 10.7%.
Screening CCCCN(C(=O)C(C)N1C(=O)c2ccccc2C1=O)c1c(N)n(CC(C)C)c(=O)[nH]c1=O (stereo not given) returned Pf growth 96h -19.1%, Sm TGR block -6.5%, HCMV inh 53.8 and Pf growth 48h -0.7%.
CC(NC(=O)c1ccco1)C(=O)N1CCN(C(c2ccccc2)c2ccccc2)CC1 (stereo not given) was read as Pf growth 96h 30.5%, Sm TGR block -0.8% and Pf growth 48h 13.1µM*.
Cc1cc(C)cc(-n2cnc3cc(C(=O)NCCc4ccccc4)ccc32)c1 was read as Sm TGR block 1.2% and HCMV inh -98.5*.
CC(=O)Nc1ccc(S(=O)(=O)N2CCN=C2c2ccccc2)cc1 was read as Pf growth 96h 14.7µM*, Sm TGR block -10.3%, HCMV inh -8.7 and Pf growth 48h -19.0%.
C/C(=N\NC(N)=S)c1ccc(-n2ccnc2)cc1 was read as Pf growth 96h inconclusive, Sm TGR block -7.3%, HCMV inh -12.6, Pf growth 48h inconclusive and Giardia FBPA inh inconclusive.

Compound activity as filed in PubChem.
